The whole screen tested about 16,000 compounds, of which about 5,800 (36%) were called active. About 23% were inconclusive and are not listed. The call rests on the fitted dose curve; in most records, active means well fitted curve in the direction sought with a large enough effect; inconclusive means small, poorly fitted or top-dose-only effect, or effect the other way; inactive means no such curve, though single readings can be large or run the other way. Some of the results follow. Square brackets hold non-standard residues; d marks the D form. Peptide text beside a SMILES is read from it. * marks the point of attachment. ξ: configuration not given here. Cbz = O=C(OCc1ccccc1)*; ξA = CC(N)C(=O)O
Biological target: Cytochrome P450 2C19 (Homo sapiens) (UniProt P33261)
Assay: Cytochrome panel assay with activity outcomes
Settings: recombinant CYP, pro-luciferin dealkylation, luminescence, p450-cyp2c19; series mostly up to 57.1 µM; activity, negative = inhibition: at the top concentration
On the % scale 0 is the no-effect control and ±100 the full control effect.

Sequence of Cytochrome P450 2C19 (Homo sapiens) (P33261 whole entry, looked up): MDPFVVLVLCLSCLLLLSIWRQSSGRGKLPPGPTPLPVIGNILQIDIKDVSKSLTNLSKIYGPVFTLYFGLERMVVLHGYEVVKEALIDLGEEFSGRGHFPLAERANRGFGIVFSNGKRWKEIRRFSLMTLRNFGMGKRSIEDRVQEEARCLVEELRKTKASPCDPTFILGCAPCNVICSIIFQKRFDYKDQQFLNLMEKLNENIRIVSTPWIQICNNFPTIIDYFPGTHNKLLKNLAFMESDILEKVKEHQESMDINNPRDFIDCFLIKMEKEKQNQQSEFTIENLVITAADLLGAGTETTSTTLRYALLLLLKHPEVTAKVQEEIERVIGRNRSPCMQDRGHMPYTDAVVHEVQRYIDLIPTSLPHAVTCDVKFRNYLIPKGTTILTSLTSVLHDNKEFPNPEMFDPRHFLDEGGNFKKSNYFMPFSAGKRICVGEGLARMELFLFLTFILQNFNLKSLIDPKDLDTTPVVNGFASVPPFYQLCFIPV

AC50, active:
O=C(c1ccco1)N1CCC[C@@]2(CCN(c3ccccc3)C2)C1 5.01 µM
CNC(=O)c1ccc(-c2sc3nc(N4CCOCC4)c4c(c3c2N)CC(C)(C)OC4)o1 11.2 µM
Cc1ccsc1/C=N/Nc1nc(Cl)c(Cl)cc1Cl 7.94 µM
O=C1Nc2ccccc2/C1=N/c1sc2c(c1C(=O)NCCc1ccccc1)CCCC2 2.51 µM
COC(=O)c1ccc(OCC2c3cc(OC)c(OC)cc3CCN2C(=O)C2CC2)cc1 (stereo not drawn) 2.51 µM
COc1ccc([N+](=O)[O-])cc1NC(=O)CC(C)c1ccccc1 (stereo not drawn) 3.55 µM
COc1ccccc1-c1cncnc1NCc1cccs1 2 µM
CCOC(=O)CSC1=C(C#N)C(c2sccc2C)CC(=O)N1 (stereo not drawn) 7.94 µM
COc1ccccc1-c1cc(NCc2cnc(C)cn2)ncn1 15.8 µM
Cc1ccc2c(c1)N(CC(=O)NC1CCCc3ccccc31)C(=O)CO2 (stereo not drawn) 2.51 µM
CCOc1ccc(NC(=S)N(Cc2ccc(Cl)cc2)Cc2ccco2)cc1 7.94 µM
Nc1nc(Br)c2ccccc2c1-c1ccc(F)cc1 2.82 µM
CCCCSc1nc(C)cc(NC(=S)Nc2ccc(OC)cc2)n1 2.51 µM
NNC(=O)CNC(c1ccccc1)c1cc(Br)ccc1NC(=O)c1ccccc1Br (stereo not drawn) 7.08 µM
CC(=O)NCCC(=O)Nc1sc2c(c1-c1nc3ccccc3[nH]1)CCCC2 14.1 µM
CCOc1ccc(OCC)c(-c2c(=O)n(OCc3ccccc3C(=O)OC)c3ccccc3[n+]2[O-])c1 4.47 µM
Cc1ccc(Cc2cnc(NC(=O)c3cccs3)s2)cc1 8.91 µM
COc1cccc(-c2ccc3ncnc(N4CCOCC4)c3c2)c1 3.98 µM
CCC(C)C1NC(=S)N(C2CCCCC2)C1=O (stereo not drawn) 2 µM
COc1cccc(OCC(=O)NN=C2c3ccccc3-c3ccccc32)c1 0.708 µM
CCCCOc1ccc(C(=O)N/C(=C\c2ccc(OC)cc2)C(=O)OCc2ccco2)cc1 3.98 µM
COc1ccc(-c2cc(=O)c3c(O)cc(O)cc3o2)cc1 1 µM
COc1ccc(N2CCN(C(=O)CSc3nnc4c5cc(C)ccc5n(C)c4n3)CC2)cc1 1 µM
COc1ccccc1-c1cncnc1NCCc1cnc[nH]1 0.0794 µM
COc1cc(C2C(=O)N(C3CCCC3)CC(=O)N2Cc2ccco2)ccc1OC(C)C (stereo not drawn) 4.47 µM
COC(=O)c1ccccc1NC(=O)c1ccc(Cn2cc(Cl)cn2)o1 1.12 µM
COc1ccccc1N/C(=N/S(=O)(=O)c1ccc(C)cc1)c1ccc(Cl)cc1 4.47 µM
COCCn1c(=O)cnc2cnc(Oc3ccccc3)nc21 10 µM
OC(c1ccccc1)(c1ccc(F)cc1)C(c1ccccc1)N1CCOCC1 (stereo not drawn) 2.82 µM
O=C(c1ccc(Oc2ccc(C(F)(F)F)cn2)cc1)N1CCN(c2ccccc2)CC1 10 µM
CCC/C=C(\CCC)C(NS(=O)(=O)c1ccc(C(F)(F)F)cc1)c1ccccc1 (stereo not drawn) 0.398 µM
COc1cccc(OC)c1C(=O)NC(=S)N1CCN(c2ccc(C(F)(F)F)cc2[N+](=O)[O-])CC1 14.1 µM
CC12CCC(C(=O)Nc3cccc4ccccc34)(C1Br)C2(C)C (stereo not drawn) 8.91 µM
COc1ccc(/C=N/OCc2nc3c4c(ncn3n2)Oc2ccc3ccccc3c2C4c2ccccc2)cc1 (stereo not drawn) 0.0794 µM
COC(=O)CNC(=O)C(C)NC(=O)CNC(=O)OCc1ccccc1 (stereo not drawn) (Cbz-Gly-[ξA]-Gly-OMe) 31.6 µM
COc1ccc(/C=C(/C(=O)Nc2ccccc2C(=O)NC(C)C)c2ccccc2)cc1 15.8 µM
COC(=O)CCC(NC(=O)OCc1ccccc1)C(=O)NC(CC(C)C)C(=O)OC (stereo not drawn) (Cbz-Glu(OMe)-Leu-OMe; configuration not given here) 11.2 µM
O=C(CNC(=O)c1cccs1)NCC(=O)OCc1ccc(Cl)cc1Cl 5.01 µM
Clc1ccc(Sc2ccc(/C=N/n3cnnc3)o2)cc1 2.82 µM
CN(C)c1ccc(-c2cncnc2Nc2ccccc2)cc1 0.316 µM
CC1CCN(C(NC(=O)c2ccco2)C(=O)c2ccccc2)CC1 (stereo not drawn) 2 µM
CCCn1c2c(c(O)c(C(=O)NCc3ccccc3)c1=O)CCCC2 17.8 µM
CN(C)c1ccc(-c2nc3n(n2)C(c2cccnc2)C2=C(CC(C)(C)CC2=O)N3)cc1 (stereo not drawn) 14.1 µM
C=CCSC1=Nc2sccc2C2=NC(=O)CN12 7.94 µM
COc1cccc(-c2nccc(NCc3ccc(OC)cc3OC)n2)c1 2.51 µM
CCC(Sc1nc(=O)cc(N)n1CCc1ccccc1)C(=O)Nc1ccccc1C#N (stereo not drawn) 11.2 µM

AC50, inactive:
COc1ccc2c(c1)c(CC(=O)OCC(=O)O)c(C)n2C(=O)c1ccc(Cl)cc1
Cc1ccccc1OCC(=O)OC1CCN(C)CC1

activity, negative = inhibition, inactive:
c1ccc([C@H](CCN2CCCC2)c2ccccn2)cc1 -19.9% [at 11.4 µM]
Cc1ccccc1-n1c(=O)cc(N2CC(C)OC(C)C2)[nH]c1=O (stereo not drawn) 3.85%
Cc1ccc(-n2ncc3c(=O)n(CC(=O)NCC4CCCO4)cnc32)cc1 (stereo not drawn) -21.8%
c1ccc2c(CC3=NCCN3)cccc2c1 -5.96% [at 25.6 µM]
CC(C)(C)c1ccc(-c2nnc(SCc3ccc(Cl)cc3)n2-c2cccc(C(F)(F)F)c2)cc1 -28.9% [at 11.4 µM]
CCNc1ncc2nc(-c3cccs3)c(=O)n(CCc3ccccc3)c2n1 -40.1%
c1cncc(CNc2cc(-c3ccoc3)ncn2)c1 -30.3%
C[C@@H](C(=O)Nc1ccc2ccccc2c1)[C@@H]1C[C@@]1(C)[C@@H](NS(=O)(=O)c1ccc(-c2ccccc2)cc1)c1ccccc1 5.27%
COC(=O)C/C=C\[C@H](C)[C@@H](OC)c1ccccc1Br -6.61% [at 11.4 µM]
[N-]=[N+]=Nc1ccc(C(=O)CSC[C@@H](NC(=O)CC[C@@H](N)C(=O)O)C(=O)NCC(=O)O)cc1 -17.4%
COc1ccccc1CN1CC2(CCN(C(=O)c3ccncc3)CC2)C1 -42.2%
COc1ccc2nc3oc(C(=O)NCc4cccs4)cc3cc2c1 -60.4%
CCS(=O)(=O)N1CCC(C(=O)NCCCOC)CC1 -13.8%
O=C(O)c1cc(S(=O)(=O)NCC2CCCO2)ccc1Cl (stereo not drawn) 8.86%
COC(=O)N1CCC2(CCCN(Cc3ccccc3)C2)CC1 2.29%
COCCN(CCOC)S(=O)(=O)c1ccc(C(=O)Nc2nc(C)c(C(C)=O)s2)cc1 -35.5%
CC[N+](CC)(CC)CC[C@](O)(c1ccccc1)C1CCCCC1 -27.2% [at 25.6 µM]
Cc1nc2cnc(Oc3cccc(Cl)c3)nc2n(C[C@H]2CCCO2)c1=O -16.9%
Cc1cc(=O)[nH]c(-n2[nH]c(C)cc2=O)n1 -9.54%
CC(C)c1cccc2nc3c(c([Si](C)(C)C)c12)Cn1c-3cccc1=O -80.6%
CN1CCN(c2ncc3ncc(=O)n(Cc4ccc(F)cc4)c3n2)CC1 -39.4%
NC(=O)c1nn(-c2ccccc2)c(=O)cc1O -3.79%
O=CN1CCN(C[C@H](O)CN2CCCCC2)CC1 10.2% [at 11.4 µM]
CCCCc1ccc2nc(NC(=O)OC)[nH]c2c1 -17.4% [at 25.6 µM]
[Cu].[O-]/N=C1/C(=[OH+])Nc2ccccc21.[O-]Nc1c(O)[nH]c2ccccc12 2.58% [at 11.4 µM]
C=CCNC(=O)c1ccc(Cn2c(=S)[nH]c3cc4c(cc3c2=O)OCO4)cc1 -25.9%
CO/N=C\[C@@H](C)[C@H](OCc1ccccc1)C(C)C 2.64% [at 11.4 µM]
Cc1cc(C)c2nc3c(c([C@H](O)[C@@H]4CCCCN4)c2c1)CC/C3=C/c1ccc(Cl)cc1 -6.83% [at 11.4 µM]
CC(=O)N[C@@H](CC(=O)O)C(=O)O 26.4% [at 25.6 µM]
C/C(CC/C(C)=N/O)=N/O 6.8% [at 11.4 µM]
COc1ccc2c(c1)N(CC[C@H]1CCCCN1C)c1ccccc1S2 -12% [at 11.4 µM]
CO[C@H]1COC(=O)C/C=C\[C@H](C)[C@@H](OC)COC(=O)[C@H](Cc2ccccc2)NC(=O)C/C=C\[C@@H]1C -37.5% [at 11.4 µM]
COc1c(NC(C)=O)c2ccccc2c2ccccc12 4.06% [at 11.4 µM]
N#CC(CC(=O)O)=C(c1ccccc1)c1ccccc1 5.19% [at 11.4 µM]
CCOC(=O)N/N=C1/C[C@@H](O)[C@@H](O)[C@@H]2[C@@H]3C(=O)N(C4CCCCC4)C(=O)[C@H]3CC[C@@H]12 -22.2% [at 11.4 µM]
O=C1CCCC=C1[C@H](O)c1ccc([N+](=O)[O-])cc1 -22% [at 11.4 µM]
CCc1nnc(NC(=O)CSc2ncnc3c2cnn3-c2ccc(OC)cc2)s1 -18.2%
CC(C)[C@H](NC(=O)OCc1ccccc1)C(=O)N[C@H](C=O)Cc1ccccc1 (Cbz-Val-Phe-aldehyde) -37.5%
CSCC[C@H](C=O)NC(=O)[C@H](CC(C)C)NC(=O)[C@H](CC(C)C)NC(C)=O (Ac-Leu-Leu-[dM]-aldehyde) -9.34%
Cn1c(=O)c(-c2cc(F)cc(F)c2)nc2cnc(N3CCOCC3)nc21 -14.8%
CN(C)c1ncc2nc(-c3cccs3)c(=O)n(C[C@H]3CCCO3)c2n1 6.84%
CCOC(=O)N/N=C1/C[C@@H](O)[C@@H](O)[C@@H]2[C@@H]3C(=O)N(Cc4ccccc4)C(=O)[C@H]3CC[C@@H]12 11.9% [at 11.4 µM]
O=C(O)CCCC[C@H]1CCSS1 14.9%
O=C(O)/C=C/C(=O)Nc1ccccc1-c1ccccc1 -18.3%
CC(C)OC(=O)c1cc2c(OC[C@@H](O)CNC(C)(C)C)cccc2[nH]1 -10.6%
